Results on 7 compounds are retold here after PubChem BioAssay (NCI).

Common to all, as to assay: NCI-60 one-dose screen, 48 h (100 = growth as untreated, 0 = no growth, -100 = all killed)
What all share (settings): 10 µM unless noted

For experiment [1], the system named is HCT-15 colon.
The subject of experiment [2] is HT29 colon.
Experiment [3] has as its system SNB-75 CNS.
For experiment [4], the system named is SNB-19 CNS.
Experiment [5] deals with U251 CNS.
Experiment [6] relates to PC-3 prostate.
In experiment [7] the test system is SK-MEL-5 melanoma.
Experiment [8] deals with UACC-62 melanoma.
Experiment [9] concerns LOX IMVI melanoma.
Experiment [10] has as its system SK-MEL-28 melanoma.
For experiment [11], the system named is SK-MEL-2 melanoma.
The test system of experiment [12] is EKVX NSCLC.
Experiment [13] has as its system SN12C renal.
Experiment [14] deals with UO-31 renal.
Experiment [15] concerns TK-10 renal.
Experiment [16] concerns ACHN renal.
Experiment [17] concerns CAKI-1 renal.
In experiment [18] the test system is A498 renal.
For experiment [19], the system named is CCRF-CEM leukemia.
The subject of experiment [20] is MOLT-4 leukemia.

This is part of a sample that, as a whole, favours compounds with a hit. Of some 83,000 tested, about 20% had one in any assay.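 How to read the values: 0–100, growth inhibition (40 = 60% inhibited); 0, no net growth; -100 to 0, cell death (-40 = 40% of starting cells died; -100 = all dead).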 A number with no mark means an inactive call. The source made the active and inactive calls. Rule for the calls: active = growth percent below 10; inactive = the rest.

`COc1cc(/C=C/C(=O)c2nc3cc(F)ccc3nc2C)cc(OC)c1OC`: the growth in experiment [1] was 48.1%; in [2], 68.5%; in experiment [3], 89.9%; in experiment [4] it was 77.9%; in [5], 36.7%; in experiment [6] it was 68.1%. Moreover, the growth in experiment [7] is 81%; in experiment [8], 62.2%; in experiment [9], 20.8%; in experiment [10] it was 61.3%; in experiment [11], 64.6%; in [12], 201%. Besides, the growth in experiment [13] is 66.1%; in experiment [14], 61.1%; in experiment [15], 103%; in experiment [16] it was 87.3%; in experiment [17], 106%; in [18], 98%. Further, the growth was -4.9% (active) in experiment [19] and -18.6% (active) in [20].
Take `O=C(O)c1ccc(NCc2cn(-c3ccc(C(F)(F)F)cc3)nc2-c2ccc(C(=O)O)cc2)cc1`: the growth in experiment [1] is 101%; in [2] it was 108%; in [3] it was 91.8%; in experiment [4], 101%; in [5] it was 99.7%; in [6] it was 108%. Further, the growth in [7] was 103%; in [8], 101%; in experiment [9], 99.4%; in experiment [10] it was 112%; in experiment [11], 112%; in experiment [12] it was 98%. For the same compound, the growth in experiment [13] was 103%; in experiment [14], 84.2%; in experiment [15] it was 106%; in experiment [16] it was 109%; in experiment [17], 95.8%; in experiment [19], 106%. Besides, the growth in experiment [20] was 109%.
In the case of `Cn1cc(CC2CC(=O)N(c3ccccc3)C2=O)sc1=NC(=O)c1ccccc1` (centres undefined), the growth in experiment [1] is 101%; in experiment [2] it was 103%; in experiment [3], 82%; in [4], 100%; in [5], 102%; in [6] it was 95.5%. The growth was 101% in [7]; 93.3% in experiment [8]; 102% in experiment [9]; 98.1% in experiment [10]; 106% in experiment [11]; 95.1% in experiment [12]. Also, the growth was 103% in experiment [13]; 83.5% in [14]; 102% in experiment [15]; 101% in experiment [16]; 94.7% in [17]; 108% in experiment [19]. Moreover, the growth in experiment [20] was 106%.
Turning to `COc1cc2c(=O)n(CCN)c3c4cc5c(cc4ccc3c2cc1OC)OCO5`, the growth in experiment [1] was -75.5% (active); in experiment [2], -89.8% (active); in [3], 43.7%; in experiment [4], -67.1% (active); in experiment [5], -74.4% (active); in experiment [6], -60.1% (active). Also, the growth in [7] was -78.8% (active); in experiment [8] it was -12.5% (active); in experiment [9] it was -76.7% (active); in [10], -71.2% (active); in [11] it was 47.2%; in experiment [12] it was 52.7%. Further, the growth in [13] was -69.3% (active); in experiment [14], -84.8% (active); in experiment [15], 42.7%; in experiment [16] it was -10.5% (active); in experiment [17], 18.6%; in experiment [19] it was -19% (active). The growth in experiment [20] was -26% (active).
Take `N=C1C(c2nc3ccccc3s2)=C(O)CN1c1cc(Cl)cc(Cl)c1`: the growth in experiment [1] was 38.6%; in experiment [2], 82.6%; in experiment [3], 128%; in experiment [4], 95.2%; in experiment [5], 64.7%; in experiment [6], 26.1%. The growth in experiment [7] was 88.9%; in experiment [8], 78.1%; in experiment [9], 67%; in [10] it was 120%; in [11] it was 105%; in [12], 82.4%. In addition, the growth was 86.2% in experiment [13]; 60.2% in experiment [14]; 115% in experiment [15]; 73.4% in experiment [16]; 78% in experiment [17]; 98.5% in experiment [18]. Moreover, the growth in [20] is 29.4%.
Take `O=S(=O)(NCCNc1nccc(-c2c(-c3cccc(F)c3)nc3sccn23)n1)c1ccc(Cl)cc1`: the growth is 31.8% in experiment [1]; 36% in experiment [2]; 78.9% in [3]; 66.5% in [4]; 55.2% in experiment [5]; 56.9% in [6]. Moreover, the growth in [7] is 36.5%; in experiment [8], 44.3%; in experiment [9], 43.7%; in [10] it was 74.7%; in experiment [11], 79.8%; in [12], 66.3%. Further, the growth in experiment [13] was 48.7%; in experiment [14], 23.8%; in experiment [15], 88.5%; in [16], 35.7%; in experiment [17], 41.1%; in [19] it was 50.4%. In experiment [20], the growth is 46.8%.
As for `Fc1ccc(-c2cn3c(nc4ccccc43)c(-c3ccccc3)n2)cc1`, the growth in experiment [1] is 94%; in [2], 78.4%; in experiment [3], 68.9%; in [4], 103%; in experiment [5] it was 91.5%; in experiment [6] it was 85%. The growth in experiment [7] was 88.6%; in experiment [8] it was 78.9%; in experiment [9], 106%; in experiment [10], 185%; in experiment [11], 109%; in experiment [12], 108%. Also, the growth in experiment [13] is 89.2%; in experiment [14], 80.4%; in experiment [15], 113%; in experiment [16] it was 92.7%; in experiment [17] it was 84.9%; in experiment [18], 111%. The growth in [20] was 92.4%.
